Tat export inh – E. coli Tat export inhibitors, primary screen, MC4100, TorA-mCherry reporter, fluorescence, single point; inhibition, % at 10 µM; hit rate 0.036% among 340,000;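 active means mean replicate inhibition at least 50% and at least half of replicates individually reaching 50%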;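 further: exported cargo escapes ClpAP degradation while cytoplasmic cargo is degraded and loses fluorescence; 0% = median of neutral control wells and 100% = median of NaSCN control wells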
E coli growth-1 – E. coli growth inhibition, primary screen, OD600; Escherichia coli growth, 23 h; hits give low values; OD600 absorbance (test concentration not listed); hit rate 0.21% among 330,000; AID 1053175, 2014;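 active means OD600 absorbance below the run mean of sample wells minus 3.6 SD, in any replicate, cut at about 0.56 in these data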
E coli growth-2 – E. coli V3065 growth inhibition, primary screen, counter-screen for AddAB inhibitor project, absorbance, OD600; hit rate 0.27% among 330,000; 18 h; inhibition, % at 11.9 µM;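 active means inhibition above the campaign's mean inhibition across all tested compounds plus 3 SD, cut at about 9.9% in these data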;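 further: uninfected addAB+ strain grown without phage in ampicillin broth; 0% = DMSO wells and 100% = ciprofloxacin 0.95 µg/ml wells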
PfHsp90 yeast 2 – growth inhibition of PfHsp90-expressing yeast, primary screen, antimalarial PfHsp90 inhibitor project, S. cerevisiae, BacTiter-Glo luminescence, single point, set 2; BacTiter-Glo ATP, 48 h; yeast lacking PDR1 and PDR3 efflux regulators; inhibition, % at 9.4 µM; hit rate 0.32% among 310,000; AID 504621, 2011;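 active means every replicate shows inhibition above about 80%, whatever the replicate mean, limit read from the data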;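 further: 0% = DMSO neutral controls and 100% = 20 µM radicicol positive controls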
phage Ecoli inh – growth loss of phage-infected E. coli, primary screen, RecBCD inhibitor project, absorbance, with phage, HTS; inhibition, % at 11.9 µM; hit rate 0.26% among 360,000; in the data active means inhibition above about 11%
AddAB inh – growth inhibition of E. coli expressing H. pylori AddAB, primary screen, AddAB inhibitor project, absorbance. inhibition, % at 11.9 µM. hit rate 0.29% among 330,000. AID 435030, 2010; in the data active means inhibition above about 12%;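 further: 0% = vehicle wells of infected cells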
* = called active by the depositor; · = not tested or not shown. An excerpt weighted towards active compounds, which were near 0.69% of everything screened.

SMILES	Tat export inh	E coli growth-1	E coli growth-2	PfHsp90 yeast 2	phage Ecoli inh	AddAB inh
Cc1cc(C(F)F)nn1CC(=O)NC1C(=O)N2C(C(=O)O)=C(CSc3nnnn3C)CSC12 (configuration not stated)	-8.5	0.187*	4.2	5.0	3.3	4.6
CCCC(CN1CCCC1CN1C(N)=NCC1Cc1ccccc1)N1CC(C(C)CC)N(CCc2ccc(Cl)c(Cl)c2)C1=N (configuration not stated)	·	0.338*	·	·	·	·
CC(C(=O)NC1C(=O)N2C(C(=O)O)=C(CSc3nnnn3C)CSC12)n1cc(Br)cn1 (configuration not stated)	-11.4	0.508*	-1.5	0.8	4.7	-2.2
O=C(NNC1=C(C(=O)C(F)(F)F)CCC1)c1ccc(Cl)cc1	-1.4	0.588	-2.2	122.3*	2.6	1.4
Nc1ccc(C23CC4CC(CC(CO)(C4)C2)C3)cc1	1.3	0.733	-0.6	12.6	3.6	-2.9
COc1ccc(S(=O)(=O)NN=Cc2ccc([N+](=O)[O-])o2)c(OC)c1	·	0.509*	·	·	·	·
CC1=C(C)C(=NOS(=O)(=O)c2ccccc2)C=CC1=O	·	0.726	·	·	·	·
COc1cccc2c(NN=Cc3ccccc3)cc(C)nc12	·	0.651	·	·	·	·
S=C(NCc1ccc(Cl)cc1)Nc1ccncc1	7.8	0.515*	-1.4	-4.2	1.3	-1.1
CCOC(=O)C(=NO)C(C)=NNC(=O)C(=O)Nc1ccc(Cl)cc1	·	0.648	·	·	·	·
O=C(CN(Cc1ccc(F)cc1)C(=O)CNS(=O)(=O)c1ccc(F)cc1)NCC1CCCO1 (configuration not stated)	-0.6	0.677	0.5	1.8	-0.5	0.6
CCCN1C(=O)C(=NOCC(=O)Nc2ccc(C(C)C)cc2)c2ccccc21	·	0.702	·	·	·	·
O=C(CCCNC(=O)c1ccc(Cl)cc1)OCc1cccc(Br)c1	13.6	0.596	0.3	113.4*	7.0	-1.0
C=CCc1c(C)c(C#N)c2nc3ccccc3n2c1NCCN(C)C	2.1	0.756	1.7	108.8*	2.8	-0.8
COc1cc(/C=C/C(=O)/C=C(O)/C=C/c2ccc(O)c(OC)c2)ccc1O	-4.9	·	10.3*	-13.1	9.0	10.5
Oc1c(C(c2ccccc2)N2CCOCC2)ccc2ccccc12 (configuration not stated)	-0.4	0.633	·	101.1*	3.5	·
COc1cc(C=NNC(=O)Cc2ccccc2)cc(OC)c1OC	·	0.672	·	·	·	·
Cc1ccc(NC(=O)Nc2ccno2)cc1	·	0.449*	2.1	·	6.6	2.3
CC1OC(CC(=O)O)CC2=C1C(=O)c1c(O)cccc1C2=O (configuration not stated)	-20.5	·	·	106.0*	9.0	·
CCN1C(Nc2ccccc2)=NCC1Cc1ccccc1 (configuration not stated)	·	0.62	·	·	·	·
CCN1/C(=C/c2ccc3ccccc3[n+]2CC)C=Cc2ccccc21	-14.5	·	11.0*	26.1	12.2*	9.6
CC1CCN(c2nc(Cl)nc(Nc3ccc([N+](=O)[O-])cc3)n2)CC1	6.8	0.713	1.8	98.4*	3.9	0.8
Cc1[nH]n(-c2ccc(F)cc2)c(=O)c1C=Nc1sc2c(c1C#N)CCCC2	·	0.737	·	·	·	·
CCC(C)C1CN=C(N)N1CCCc1cc(OC)c(OC)c(OC)c1 (configuration not stated)	·	0.69	·	·	·	·
CSc1nnc2c3cc(F)ccc3n(C)c2n1	14.1	0.699	0.4	83.5*	2.5	0.7
SMILES	Tat export inh	E coli growth-1	E coli growth-2	PfHsp90 yeast 2	phage Ecoli inh	AddAB inh
COc1cc(C=NS(=O)(=O)CCc2ccccc2)cc(OC)c1O	·	0.665	·	·	·	·
CC(CCc1ccccc1)=NNC(=O)C(=O)NC(C)c1ccccc1 (configuration not stated)	·	0.69	·	·	·	·
Clc1ccc(C=NNc2ccccc2)cc1	·	0.62	·	·	·	·
COc1ccc(-c2nn(-c3ccccc3)cc2C(=O)NN=Cc2ccc([N+](=O)[O-])o2)cc1	·	0.707	·	·	·	·
CCc1c(C)c(C#N)c2nc3ccccc3n2c1NCCN(C)C	-0.3	0.716	-1.0	17.3	1.3	-0.9
CC1=C(C)/C(=N\OS(=O)(=O)c2ccccc2)C=CC1=O	-9.5	·	-0.5	105.8*	·	1.1
CN(C)CCn1nnnc1SCC1=C(C(=O)O)N2C(=O)C(NC(=O)Cc3csc(N)n3)C2SC1 (configuration not stated)	·	0.0615*	·	·	·	·
O=C(NN=Cc1ccco1)C12CC3CC(CC(C3)C1)C2	·	0.68	·	·	·	·
Cc1ccc(C=NNC(=S)NC(C)C)o1	·	0.686	·	·	·	·
COc1ccc(/C=C\C(=O)O[C@@H]2C(O)C(O[C@@H]3OC(C)[C@H](O[C@@H]4OCC(O[C@H]5O[C@H](CO)[C@@H](O)C(O)C5O)C(O)C4O)C(O)C3O)[C@H](OC(=O)[C@]34CCC(C)(C)C[C@@H]3C3=CCC5[C@@]6(C)CC(O)C(O[C@@H]7OC(CO)C(O)[C@H](O)[C@H]7O)[C@@](C)(C(=O)O)C6CC[C@@]5(C)[C@]3(CO)CC4)O[C@H]2C)cc1 (some centres not stated)	-16.2	·	-1.1	107.8*	·	-1.1
O=C(Nc1ccc(Cl)c(C(F)(F)F)c1)C1CC=CC2CCN(Cc3ccc(Cl)c(Cl)c3)C(=O)C21 (configuration not stated)	·	0.643	·	·	·	·
Cc1noc(NS(=O)(=O)c2ccc(NC(=O)CCn3c(=O)oc4ccccc43)cc2)c1C	-15.1	0.764	10.5*	-3.6	10.6	10.5
Cc1c(Cl)cccc1NC(=S)N=Nc1c(O)n(CN2CCOCC2)c2ccccc12	18.6	·	-6.1	106.8*	·	-1.4
O=C(Cn1c(=O)oc2cc(S(=O)(=O)N3CCCCCC3)ccc21)NC1CCCCCCC1	-15.4	0.786	-1.1	-3.5	1.8	-2.5
CC[C@@H](C)[C@@H]1CN([C@@H](CN2CCC[C@H]2CN2C(N)=NC[C@H]2CC(C)C)C(C)C)C(=N)N1CCc1ccc(Cl)c(Cl)c1	31.1	0.127*	5.9	-3.1	4.6	8.1
O=C(NCc1ccc2c(c1)OCO2)c1ccc(Br)cc1	0.5	0.674	-1.0	88.9*	3.2	1.0
O=C(/C=C/c1cccc(C(F)(F)F)c1)Nc1cccc(C(F)(F)F)c1	10.4	0.632	5.7	105.2*	5.4	2.7
S=C(Nc1ccc(Cl)c(Cl)c1)NC1CCN(Cc2ccccc2)CC1	-6.4	0.585	10.8*	27.9	8.0	11.4
O=c1c(OC2OC(CO)C(O)C(O)C2O)c(-c2ccc(O)cc2)oc2cc(O)cc(O)c12 (configuration not stated)	·	0.647	·	·	·	·
CCC(C)C(Nc1nc(-c2ccccc2)nc2c1oc1ccccc12)C(=O)O (configuration not stated)	·	0.67	·	·	·	·
CC(C)(C)OC(=O)N1CCC(NC(=O)c2[nH]cnc2C(=O)NC(Cc2ccccc2)C(=O)OCc2ccccc2)CC1 (configuration not stated)	·	0.673	·	·	·	·
CCCNC(=O)CC(C)=NNC(=O)COc1ccc(C)cc1Br	·	0.662	·	·	·	·
COc1ccc2nc(NC(=O)c3ccc([N+](=O)[O-])o3)sc2c1	-13.5	0.484*	7.7	1.6	6.7	11.5
CCCCCCCCCCCCN1[C@@H](CC(=O)O)c2cc(C(F)(F)F)ccc2S1(=O)=O	51.8*	·	0.0	-2.6	4.9	1.8
COc1ccc(-c2nn(-c3ccccc3)cc2C(=O)N2CCN(S(=O)(=O)c3ccccc3[N+](=O)[O-])CC2)cc1	-1.9	0.739	·	99.3*	2.8	·
